Compound activity: PubChem, National Center for Advancing Translational Sciences (NCATS)
In the library only some 2.3% were active in any assay of this set; here they are far more common.
GRP78 ERSR act: qHTS for Inducers of the Endoplasmic Reticulum Stress Response (ERSR) in Human Glioma: qHTS; U87-MG GRP78 promoter luciferase reporter, 16 h; AID 602332, 2012; Potency, µM, for inactives: at the highest dose activation, most hits filed as activators; hit rate 0.02% among 420,000; also: series mostly up to about 76 µM; % of control where 0% means no effect; nearly all actives have a fitted effect of over 35% in size
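ERSR induction read as luciferase luminescence (Bright-Glo, 10 min at room temperature) in stably transfected human U87-MG glioma cells exposed to compounds for 16 h, using GRP78 as sensor.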
PTHR1 ag: qHTS for PTHR1 Agonists: Primary Screen; HEK293 GP2 PTHR1 cells, GloSensor cAMP luminescence, 1 h; Potency, µM (top dose mostly 115 µM), without a hit: at the highest dose activation, hits mostly activators; hit rate 0.075% among 410,000; AID 743266, 2014; also: nearly all actives have a fitted effect of over 55% in size
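HEK-293-derived GP2 cells expressing PTHR1 and a GloSensor cAMP reporter, 3,000/well, plated overnight, given luciferin plus IBMX (each 0.5 mM as added) for 1 h at 37 °C, then compound for 1 h at 37 °C. Luminescence was read after 15 min at room temperature.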
GLS inhibitor: qHTS for Inhibitors of Glutaminase (GLS); hit rate 0.21% among 410,000; Potency, µM (titrated, usually from 45.5 µM), for inactives: at the top dose activity change, negative = inhibition, usual class: inhibitors; AID 624170, 2012; Glutaminase kidney isoform, mitochondrial (Homo sapiens), O94925; GLS enzymatic activity, qHTS titration; also: % is scaled to controls: 0 for no effect and ±100 for the full control effect
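hKGA in 45 mM KH2PO4 pH 8.2, 0.02% Tween-20 with pin-transferred compounds; 1 mM L-glutamine (stock) plus glutamate oxidase/HRP/Amplex Red coupling added. Fluorescence read initially and after 30 min at RT.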
ALOX12 inh: Primary qHTS assay for inhibitors of human arachidonate 12S-lipoxygenase (ALOX12): Round 2; Polyunsaturated fatty acid lipoxygenase ALOX12 (Homo sapiens), P18054; purified 12hLO, xylenol orange hydroperoxide absorbance; Potency, µM (highest dose often 108 µM), without a hit: top-dose activity change, negative = inhibition, usual class: inhibitors; hit rate 1.1% among 580,000; AID 1671190, 2021; also: % is scaled to controls: 0 for no effect and ±100 for the full control effect
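Purified human 12hLO (150 nM final) in 25 mM Hepes, 0.01% Triton X-100, pH 7.0 was preincubated 15 min at room temperature with compound. Then 40 uM arachidonic acid was added, 30 min. Hydroperoxide was read by Fe-XO absorbance ratio 573/405 nm.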
GLP-1R inv ag: qHTS of GLP-1 Receptor Inverse Agonists (Inhibition Mode). HEK293 GLP-1R CRE-luciferase, luminescence, 24 h; GLP-1R form is constitutively active. Glucagon-like peptide 1 receptor (Homo sapiens), P43220. Potency, µM (highest dose often 38.3 µM), without a hit: at the highest dose activity change, negative = inhibition, hits mostly inhibitors. hit rate 1.6% among 410,000. AID 624417, 2012; also: % is scaled to controls: 0 for no effect and ±100 for the full control effect; nearly all actives have a fitted effect of over 55% in size
Target sequence (P43220 whole entry, looked up): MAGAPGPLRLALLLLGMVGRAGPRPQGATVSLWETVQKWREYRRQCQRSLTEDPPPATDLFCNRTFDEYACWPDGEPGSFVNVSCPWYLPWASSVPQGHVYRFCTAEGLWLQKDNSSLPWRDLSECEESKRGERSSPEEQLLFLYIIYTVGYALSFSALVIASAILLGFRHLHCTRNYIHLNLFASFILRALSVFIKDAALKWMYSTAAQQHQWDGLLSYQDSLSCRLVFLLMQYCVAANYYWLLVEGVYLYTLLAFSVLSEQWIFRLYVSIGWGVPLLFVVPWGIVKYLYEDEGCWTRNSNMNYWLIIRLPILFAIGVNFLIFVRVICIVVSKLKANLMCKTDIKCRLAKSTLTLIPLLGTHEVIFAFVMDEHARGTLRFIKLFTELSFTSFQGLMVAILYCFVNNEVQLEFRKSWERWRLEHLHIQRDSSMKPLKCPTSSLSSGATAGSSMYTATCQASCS
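Inverse agonists were sought by their lowering of basal cAMP reporter luciferase output in HEK293 cells stably carrying constitutively active human GLP-1R, after 24 h compound treatment.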
GLP1R ag: qHTS of GLP-1 Receptor Agonists; Glucagon-like peptide 1 receptor (Homo sapiens), P43220; HEK293 GLP-1R CRE-luciferase, luminescence, 4-6 h; cells express a hypersensitive GLP-1R form; Potency, µM (titrated, usually from 45.6 µM), for inactives: top-dose activation, hits mostly activators; hit rate 0.007% among 380,000; also: % of control where 0% means no effect
An asterisk follows results filed as active; i = inactive; ? = inconclusive; / = not tested or not shown; ! = a repeat was not active; [ ] = dose if it differs, or a comment. Calls follow the shape of the dose curve; as a rule, active = well fitted curve in the direction sought with a large enough effect; inconclusive = small, poorly fitted or top-dose-only effect, or another doubt; inactive = no such curve, though single readings can be large; an effect the other way counts as inactive or inconclusive. Potency is read from the fitted curve at half-maximal effect.

SMILES	GRP78 ERSR act	PTHR1 ag	GLS inhibitor	ALOX12 inh	GLP-1R inv ag	GLP1R ag
Cc1ccc(Cc2c(-c3ccc(C)cc3)nc3cc(C)ccn23)cc1	-6%	-32%	2%	?	?	-3%
Cc1ccsc1C(=O)N1CCOc2ccc(CN3CCc4ccccc4C3)cc2C1	/	/	/	21%	/	/
COc1cc2c(cc1NC(=O)C(C)NCc1ccccc1)oc1ccccc12 (configuration not stated)	1%	-2%	8%	-7%	11µM*	15%
COc1ccc(-c2cc(OC(=O)c3cccc(Br)c3)c3c(C)oc(C)c3c(=O)c2)cc1	/	/	/	4.5µM*	/	/
CC(C)Cc1nc(SCC(=O)N2CCOCC2)c2c(=O)n(C)c(=O)n(C)c2n1	-1%	-11%	6%	-4%	28%	-4%
Cc1ccc(S[C@@H](CCN2CC[C@H](O)CCC2=O)c2ccccc2)cc1	-2%	-2%	-1%	35µM*	-14%	8%
O=c1[nH]c(CSc2nc3ccccc3o2)nc2ccccc12	/	/	/	-25%	/	/
Cc1cc(C)c(NC(=O)c2c(C)nn(-c3ccc(F)cc3)c2-n2cccc2)c(C)c1	-3%	-28%	-12%	4%	?	11%
COc1ccc(C(=O)O)cc1N1C(=O)Nc2ccccc2N1O	-1%	i	10%	45µM*	2%	-1%
CC(C)N(Cc1ccccc1)C(=O)CN1C(=O)COc2ccc(S(=O)(=O)N3CCCCCC3)cc21	-1%	i	2%	?	7.9µM*	-2%
O=C(Cn1c(=O)n(Cc2ccc(F)cc2)c(=O)c2sccc21)NCc1ccco1	/	/	/	97%	/	/
CCN1CCN(CCN2CC3(CCN(C4CCOCC4)CC3)OC2=O)CC1	/	/	/	72%	/	/
COc1ccc(Cl)cc1C(=O)N1CCC2(CC1)NC(=O)N(c1ccccc1Cl)N2	/	/	/	1.8µM*	/	/
CC(C)(CNC(=O)c1sc2cc(Cl)ccc2c1Cl)N1CCOCC1	5%	-56%	3%	-17%	10µM*	31%
Cc1cccc(Nc2n[nH]c(=S)s2)c1C	-2%	-7%[57.5 µM]	104%	6.3µM*	3%	-1%
S=C(NCc1ccc(Cl)cc1)NC1CCCC1	/	/	/	40µM*	/	/
COc1ccccc1C(=O)NCCSCc1c(F)cccc1Cl	2%	-23%	3%	11%	?	14%
Cc1ccc(OC(C)C(=O)Nc2ccc3c(c2)n(C)c(=O)n3C)c(C)c1 (configuration not stated)	-5%	i	-5%	45µM*	11%	22%
Cn1cc(C(=O)NCCNC(=O)CC2CCCCC2)c2ccccc21	/	/	/	5%	/	/
COC(=O)C1=CN(c2ccc(F)cc2)C(N)=C(C#N)C1c1ccccc1 (configuration not stated)	/	i	/	45µM*	-24%	/
CN(C)C(=O)c1ccc(NC(=O)c2ccccc2CSc2nc3ccccc3o2)cc1	/	/	/	5%	/	/
Oc1ccc(-c2csc(-c3c[nH]c4ccccc34)n2)c(O)c1	4%	-75%	17%	-24%	-9%	-3%
COc1ccc(C2(C(=O)NC3CCCc4c3[nH]c3c(Cl)cccc43)CCOCC2)cc1 (configuration not stated)	/	/	/	-15%	/	/
CCOC(=O)c1c(CN2CCC(C(=O)NCC(F)(F)F)CC2)nc2ccccc2c1C	/	/	/	9%	/	/
CC1(C)Cc2c(C#N)c(SCCOc3ccccc3)nc(N3CCOCC3)c2CO1	-4%	-50%	8%	0%	13µM*	2%
SMILES	GRP78 ERSR act	PTHR1 ag	GLS inhibitor	ALOX12 inh	GLP-1R inv ag	GLP1R ag
Cc1c(Cl)c(C(=O)Nc2sc3c(c2C#N)CCC3)nn1C	/	/	/	-27%	/	/
COc1ccc(-c2cc3n(n2)CC(C)(C(=O)NCc2ccccc2)N(Cc2ccco2)C3=O)cc1 (configuration not stated)	/	/	/	0%	/	/
O=C(CSc1ccc(Br)cc1)c1cccc2ccccc12	/	/	/	-25%	/	/
COc1ccc(CN(C)C(=O)c2cc(-c3ccccc3)nc3ccc(C)cc23)c(OC)c1	0%	-46%	-1%	11%	5.6µM*	0%
CCCCC(=O)OC1=C(C(=O)c2ccccc2)N(CC)S(=O)(=O)c2ccccc21	/	i	11%	-18%	?	/
CCCCCCC(C)n1[nH]c(=O)c2c(C)cc(C)nc21 (configuration not stated)	-2%	i	?	-21%	10µM*	9%
CCc1cccc(NC(=O)C2CCCN(c3cnn(Cc4ccccc4)c(=O)c3)C2)c1 (configuration not stated)	/	/	/	40µM*	/	/
CC(C)Cn1c(-c2ccccc2F)n[nH]c1=S	-4%	0%	6%	25µM*	-5%	-10%
Cc1ccc(S(=O)(=O)NN=C2C(=O)C3CCC2C3Cl)cc1 (configuration not stated)	-2%	-2%	10%	10µM*	-15%	-1%
O=C(CC1SC(=Nc2ccc(OC(F)F)cc2)N(CCN2CCOCC2)C1=O)Nc1ccccc1 (configuration not stated)	1%	i	-5%	-13%	10µM*	8%
O=[N+]([O-])c1ccc(Cl)c(CN2CCCCCC2)c1	-1%	-3%	14%	0.56µM*	?	1%
COc1ccc(CCNC(=O)CSc2ccc3ccccc3c2)cc1OC	-4%	-91%	-5%	?	-13%	1%
COc1ccc(S(=O)(=O)c2cc3ccc(OC)cc3oc2=O)cc1	/	/	/	-13%	/	/
c1ccc(Nc2nc(N3CCCC3)nc(N3CCCC3)n2)cc1	-3%	i	1%	-28%	?	7%
CCn1c(CNc2nc(-c3ccccc3)cs2)nnc1SCC(=O)NCc1ccccc1	-5%	-9%	5%	2%	11µM*	1%
COc1ccccc1NC(=O)CN1CCN(CC(=O)Nc2ccc(Cl)c(C(F)(F)F)c2)CC1	-5%	-20%	-1%	0%	4µM*	-1%
